aSyn 5UTR act – Activators via SNCA 5'UTR binding, MLPCN; alpha-synuclein 5'UTR reporter, activators screen; activity score, % (tested at 7.5 µM), hits read low; 300,000 tested, 7.1% active; AID 1814, 2009; in the data active = activity score below about -60%
Numbers without * were called inactive. The list is a sample of the results.

SMILES	aSyn 5UTR act
CC1CCc2nc(NC(=O)CN3CCOCC3)sc2C1 (stereo not drawn)	-92*
CCN(C(=O)CSc1cc(C)c2cccc(C)c2n1)C1CCS(=O)(=O)C1 (stereo not drawn)	-80*
CCOC(=O)c1c(C)[nH]c(C(=O)OCC(=O)NCCc2ccc(OCC)c(OCC)c2)c1C	60
COc1ccc(OC(=O)c2ccc(Cl)cc2)c(C(C)=O)c1	-78*
O=C(Nc1nc2ccccc2[nH]1)c1cccc(F)c1	-62*
O=C(COc1ccc(F)cc1)Nc1ccc2c(c1)OCCO2	-144*
Cc1cc(C)c2nc(N3CCCC(C(=O)NCCCN4CCOCC4)C3)sc2c1 (stereo not drawn)	-77*
Fc1ccccc1CSc1nnc(-c2cccs2)o1	-128*
Cc1cccc(NC(=O)c2cnc3sccn3c2=O)c1C	-124*
C/C(=N\NC(=O)C1=NNC(=O)C1C)c1cccs1 (stereo not drawn)	-81*
Cc1ccc(CC(=O)Nc2cccc(C)n2)cc1	-172*
CC1=NN(c2ccccc2)C(=O)/C1=C/c1cc2cc(C)ccc2nc1N1CCCCC1	-107*
CC(=O)c1ccc(NC(=S)NC(=O)/C=C/c2ccccc2)cc1	-104*
CC(=O)c1ccc(N2CCc3ccccc3C2)c([N+](=O)[O-])c1	-68*
O=C(NCCc1ccc(F)cc1)c1cccs1	-139*
Cc1ccc(C(=O)N/N=c2\sc3ccccc3n2C)cc1	-62*
CCOc1ccc2cc(C#N)c(SCC(=O)N3CCOCC3)nc2c1	-94*
CC1CCC(NC(=O)N(CCCl)N=O)CC1 (stereo not drawn)	-138*
COC(=O)c1ccc(N=NN2CCOCC2)cc1	-147*
CCOC(=O)/C(C#N)=C/c1c[nH]c2ccccc12	-66*
CCCCC(=O)NC(c1ccc(C(C)C)cc1)c1ccc2cccnc2c1O (stereo not drawn)	112
C=CCn1c(=O)c2ccccc2n2c(Sc3nnnn3-c3ccccc3)nnc12	-74*
O=C1N=C(N2CCOCC2)S/C1=C/c1cc2c(cc1[N+](=O)[O-])OCO2	-67*
O=C(O)c1cccc(N/N=C/c2cc(Br)cc(Br)c2O)c1	-232*
COc1ccc(/C(C)=N/Nc2ccc(F)cc2F)c(O)c1	-97*
SMILES	aSyn 5UTR act
Cc1ccc(OCc2cc(C(=O)N3CCC(C(O)C(C)C)CC3)no2)cc1C (stereo not drawn)	-80*
Cn1c(O)c(N=NC(=O)c2ccco2)c2ccccc21	-80*
O=C(Cc1csc(NC(=O)Nc2ccc(Cl)cc2)n1)NC1CCCC1	-91*
CCCCOc1ccc(N2C(=O)CC(N(O)c3ccccc3)C2=O)cc1 (stereo not drawn)	-85*
CCn1ncc(Br)c1C(=O)Nc1cc(C)cc(C)c1	-71*
Clc1ccc(OCCn2cnc3ccccc32)c(Cl)c1	-126*
Cc1ccn(-c2cc(O)c(-n3ccc(C)n3)cc2O)n1	-85*
CCOC(=O)C1=C(C)NC2=C(C(=O)c3ccccc32)C1c1ccc([N+](=O)[O-])o1 (stereo not drawn)	-63*
O=C(/C=C/c1cccc(O)c1)c1ccc(N2CCOCC2)cc1	-182*
N=c1ccn2c(n1)OC1C(O)C(CO)OC12 (stereo not drawn)	112
COc1cc([C@@H]2c3cc4c(cc3[C@@H](NC3CCN(Cc5ccccc5)CC3)[C@H]3COC(=O)[C@H]23)OCO4)cc(OC)c1O	103
Cn1c(SCc2ccccc2)nnc1-c1cnccn1	-131*
O=C(Nc1ccc2ncccc2c1)c1ccccc1Br	-297*
O=C(c1cc2ccccc2oc1=O)N(Cc1ccc(F)cc1)C1CCS(=O)(=O)C1 (stereo not drawn)	-121*
COc1ccc(N=Cc2sc(O)c3ccccc23)cc1	-274*
O=C(c1ccc(Cl)cc1)c1cnc2ccccn12	-126*
COc1ccc(CC(=O)c2ccc(O)cc2O)cc1	-85*
Oc1ccc(N=Nc2ccc(Br)cc2)c(O)c1	-226*
O=C(Nc1ccc(-c2nc3cccnc3s2)cc1)C1CCCO1 (stereo not drawn)	87
COc1ccccc1/C=C/C(=O)Nc1cccnc1Cl	-133*
Cn1c(SCC(=O)c2ccccc2)nnc1-c1cnccn1	-67*
Cc1ccc(N=Nc2c(N)nn(-c3ccccc3)c2N)cc1	-183*
O=C(Nc1ccc(CN2CCCCC2)cc1)c1sc2ccccc2c1Cl	-159*
COc1ccc(Cc2nc3ccc(C(=O)NCC(C)(C)OC)cc3o2)cc1	-116*
O=C(CCN1C(=O)/C(=C/c2ccccc2F)SC1=S)NC1C=CS(=O)(=O)C1 (stereo not drawn)	-62*
SMILES	aSyn 5UTR act
O=C(Nc1ccccc1)ON=C1c2ccccc2-c2ccccc21	-106*
O=C(Nc1nc2c(Cl)cccc2s1)c1ccc(Br)o1	-131*
Cc1cc(C)nc(NC(=S)Nc2ccc(F)cc2F)c1	-62*
COc1ccc(-c2nc(C#N)c(NC(C)C)o2)cc1	-68*
O=C(N=Nc1c(O)[nH]c2ccccc12)c1ccco1	-170*
Cc1ccc(C2NC(=O)c3c(sc(C)c3C)N2)c(O)c1 (stereo not drawn)	-234*
Cc1ccc(NC(=O)c2ccc3ccccc3n2)nc1	-163*
CCN(CC)c1ccc(NC(=O)Nc2ccc(C(C)=O)cc2)cc1	-68*
O=C(Nc1cccc(O)c1)c1c(O)c2ccccc2[nH]c1=O	-92*
C=CCNC(=O)c1ccc(-c2cccc([N+](=O)[O-])c2)o1	-115*
CCc1noc(C)c1C(=O)Nc1nc(-c2cccs2)cs1	-66*
Nc1nc(CSc2ccccc2)nc(N2CCCCC2)n1	-129*
CS(=O)(=O)c1sc(C#N)c2c1C(=O)CC(c1ccccc1)C2 (stereo not drawn)	81
CCN(CC)c1ccc(/C=N/NC(=O)c2ccoc2C)cc1	-95*
O=C(c1cccs1)N1CCN(c2nc3c(F)cc(F)cc3s2)CC1	-78*
O=C(Cc1ccc(Br)cc1)c1ccc(O)cc1O	-121*
COc1cc(NC(=O)c2ccc(Cl)cc2)c(OC)cc1NC(=O)CN1CCCCC1	-68*
COc1cccc(NC(=O)C(=O)NCCC2CCCCN2S(=O)(=O)c2ccccc2)c1 (stereo not drawn)	-158*
c1ccc2c(c1)Cn1c-2nc2ccccc21	-124*
C/C(=N\Nc1ccc(Cl)c(C(=O)O)c1)c1ccc2c(c1)OCO2	-73*
Cc1cc(=O)[nH]c(N/N=C/c2sccc2C)n1	-90*
Cc1ccc(S(=O)(=O)NCc2ccccc2)cc1C(=O)NC1CCC(C)CC1 (stereo not drawn)	-64*
Cc1nnc(SC(=O)N2c3ccccc3Sc3ccccc32)s1	-66*
CC1CN(C(=O)c2cccc(COc3ccc(Br)cc3)c2)CC(C)O1 (stereo not drawn)	-104*
O=C(Nc1cccc(O)c1)c1ccc(Br)cc1	-181*
SMILES	aSyn 5UTR act
COc1ccc(NC(=O)CSCc2ccccc2C)cc1	-90*
Cc1ccc(NC(=O)/C(C#N)=C/c2cccs2)c(C)c1	-169*
COc1cc2c(C#N)c(N3CCc4ccccc4C3)nc(N)c2c(N)n1	-88*
Fc1ccc(OCc2nc(-c3ccc(Br)o3)no2)c(F)c1	-77*
COc1cccc2c1OC1(CCN(C(C)C)CC1)N1N=C(c3cccnc3)CC21 (stereo not drawn)	-78*
CCCOc1ccc(/C=N/Nc2ccccc2[N+](=O)[O-])c(OCCC)c1	-133*
C=CCn1c(N)c(C(=O)Nc2ccccc2)c2nc3ccccc3nc21	60
CN(C)c1ccc(-c2nnc(SCC3CCCO3)n2C)cc1 (stereo not drawn)	-89*
O=C(N/N=C/c1ccco1)c1cc(-c2ccc3ccccc3c2)n[nH]1	-75*
CS(=O)(=O)c1nc(S(=O)(=O)c2ccc(Cl)cc2)c(N2CCOCC2)s1	-75*
O=C(Nc1cc(S(=O)(=O)N2CCCCC2)ccc1Cl)c1ccccc1NS(=O)(=O)c1ccc(F)cc1	63
CC(C)(C)n1ncc2c(=O)n(CC(=O)c3ccccc3)cnc21	-107*
Cc1cc2nc(/C=C/c3cccnc3)[nH]c2cc1C	92
COc1cc(C)ccc1OCc1cc(C(=O)N2CCN(C3CCCCC3)CC2)no1	-99*
N#Cc1nc(-c2ccccc2F)oc1NCCc1ccccn1	-81*
